The target of assay [1] is Serine/threonine-protein kinase pim-2 (Homo sapiens) (UniProt Q9P1W9). The following applies: at 1 µM.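 Note: each value is a mean of the inhibition measurements against the kinase.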
In assay [2] the target is Serine/threonine-protein kinase pim-3 (Homo sapiens) (UniProt Q86V86). The settings on record: at 0.1 µM.
The target is the same in assay [3]. The following applies: at 1 µM.
The target in assay [4] is T1, MAP kinase-activated protein kinase 5 (Homo sapiens) (UniProt Q8IW41).
T1 sequence (whole entry): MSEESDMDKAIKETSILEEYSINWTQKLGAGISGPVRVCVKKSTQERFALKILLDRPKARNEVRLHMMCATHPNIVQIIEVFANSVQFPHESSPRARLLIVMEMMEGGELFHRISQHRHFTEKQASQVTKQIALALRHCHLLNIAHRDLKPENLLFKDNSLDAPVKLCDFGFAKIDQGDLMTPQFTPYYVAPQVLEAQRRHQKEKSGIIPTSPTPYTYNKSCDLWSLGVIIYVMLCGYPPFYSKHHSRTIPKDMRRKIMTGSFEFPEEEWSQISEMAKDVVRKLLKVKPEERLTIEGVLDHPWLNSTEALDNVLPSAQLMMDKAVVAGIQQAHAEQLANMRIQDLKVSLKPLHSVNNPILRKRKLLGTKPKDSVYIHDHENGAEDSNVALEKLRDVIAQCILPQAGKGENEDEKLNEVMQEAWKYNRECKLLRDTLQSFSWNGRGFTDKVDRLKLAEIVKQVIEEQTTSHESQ
The following applies: at 0.1 µM.

In assay [5] the target is T1, MAP kinase-activated protein kinase 5 (Homo sapiens). The following applies: at 1 µM.
Assay [6] addresses Serine/threonine-protein kinase SIK1 (Homo sapiens) (UniProt P57059). The settings on record: at 0.1 µM.
The target is the same in assay [7]. The settings on record: at 1 µM.
The target in assay [8] is Serine/threonine-protein kinase SIK2 (Homo sapiens) (UniProt Q9H0K1). The following applies: at 0.1 µM.
Chain of Serine/threonine-protein kinase SIK2 (Homo sapiens) (Q9H0K1 whole entry, looked up): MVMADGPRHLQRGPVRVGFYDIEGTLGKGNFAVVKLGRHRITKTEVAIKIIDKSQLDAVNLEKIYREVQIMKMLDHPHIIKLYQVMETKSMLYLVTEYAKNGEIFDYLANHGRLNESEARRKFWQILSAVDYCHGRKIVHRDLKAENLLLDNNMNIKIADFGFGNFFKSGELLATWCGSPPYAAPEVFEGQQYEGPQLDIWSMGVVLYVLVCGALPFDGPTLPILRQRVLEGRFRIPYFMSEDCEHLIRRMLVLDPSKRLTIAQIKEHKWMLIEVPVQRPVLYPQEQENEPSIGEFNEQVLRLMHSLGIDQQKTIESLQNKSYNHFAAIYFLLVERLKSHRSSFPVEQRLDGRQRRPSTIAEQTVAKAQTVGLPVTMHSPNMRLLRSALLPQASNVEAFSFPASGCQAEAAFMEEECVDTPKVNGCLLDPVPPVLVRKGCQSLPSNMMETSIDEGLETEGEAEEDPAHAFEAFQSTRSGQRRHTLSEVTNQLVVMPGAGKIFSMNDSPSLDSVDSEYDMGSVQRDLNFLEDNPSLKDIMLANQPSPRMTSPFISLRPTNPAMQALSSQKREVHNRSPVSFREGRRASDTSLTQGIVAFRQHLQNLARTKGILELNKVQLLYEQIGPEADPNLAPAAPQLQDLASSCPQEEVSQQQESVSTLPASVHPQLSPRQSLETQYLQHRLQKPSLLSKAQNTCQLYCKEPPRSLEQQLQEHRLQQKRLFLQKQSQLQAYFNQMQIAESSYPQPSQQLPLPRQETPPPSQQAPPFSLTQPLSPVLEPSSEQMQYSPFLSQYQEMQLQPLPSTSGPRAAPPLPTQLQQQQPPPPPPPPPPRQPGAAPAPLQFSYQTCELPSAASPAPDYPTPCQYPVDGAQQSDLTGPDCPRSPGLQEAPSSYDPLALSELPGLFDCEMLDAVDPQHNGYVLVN
The target is the same in assay [9]. The following applies: at 1 µM.
In assay [10] the target is T2, Serine/threonine-protein kinase TBK1 (Homo sapiens) (UniProt Q9UHD2).
T2 sequence (whole entry): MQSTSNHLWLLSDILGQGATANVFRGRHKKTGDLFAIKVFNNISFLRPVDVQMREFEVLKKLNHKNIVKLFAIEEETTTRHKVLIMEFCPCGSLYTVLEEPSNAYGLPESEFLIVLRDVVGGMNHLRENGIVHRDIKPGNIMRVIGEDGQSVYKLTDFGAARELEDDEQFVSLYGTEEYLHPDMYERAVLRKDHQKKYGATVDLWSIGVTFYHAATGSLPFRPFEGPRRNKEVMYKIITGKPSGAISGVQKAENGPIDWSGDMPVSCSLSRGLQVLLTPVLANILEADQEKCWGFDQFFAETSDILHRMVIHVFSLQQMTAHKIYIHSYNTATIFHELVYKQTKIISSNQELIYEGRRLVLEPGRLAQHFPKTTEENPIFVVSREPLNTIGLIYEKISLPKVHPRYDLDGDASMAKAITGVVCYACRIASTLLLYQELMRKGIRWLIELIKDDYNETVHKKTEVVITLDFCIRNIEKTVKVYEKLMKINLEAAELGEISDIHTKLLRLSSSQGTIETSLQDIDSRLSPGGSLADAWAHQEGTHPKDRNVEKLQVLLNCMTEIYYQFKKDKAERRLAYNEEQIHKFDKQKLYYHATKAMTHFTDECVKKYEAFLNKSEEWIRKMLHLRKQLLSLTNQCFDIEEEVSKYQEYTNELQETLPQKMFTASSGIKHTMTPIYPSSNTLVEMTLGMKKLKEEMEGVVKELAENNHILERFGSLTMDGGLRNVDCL
The following applies: at 0.1 µM.

The target in assay [11] is T2, Serine/threonine-protein kinase TBK1 (Homo sapiens). The following applies: at 1 µM.
In assay [12] the target is T3, Testis-specific serine/threonine-protein kinase 1 (Homo sapiens) (UniProt Q9BXA7).
T3 sequence (whole entry): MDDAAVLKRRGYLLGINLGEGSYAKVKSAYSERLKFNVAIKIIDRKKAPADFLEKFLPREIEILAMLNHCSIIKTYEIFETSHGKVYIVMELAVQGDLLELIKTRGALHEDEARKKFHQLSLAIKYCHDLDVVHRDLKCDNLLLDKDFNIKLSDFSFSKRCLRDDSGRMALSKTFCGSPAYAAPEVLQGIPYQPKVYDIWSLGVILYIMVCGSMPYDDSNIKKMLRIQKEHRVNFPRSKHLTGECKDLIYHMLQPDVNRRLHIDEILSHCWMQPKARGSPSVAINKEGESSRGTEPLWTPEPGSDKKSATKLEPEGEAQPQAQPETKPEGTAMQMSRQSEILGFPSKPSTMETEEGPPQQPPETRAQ
The settings on record: at 0.1 µM.

Assay [13] concerns the target T3, Testis-specific serine/threonine-protein kinase 1 (Homo sapiens). The following applies: at 1 µM.
The target in assay [14] is T4, Testis-specific serine/threonine-protein kinase 2 (Homo sapiens) (UniProt Q96PF2).
T4 sequence (whole entry): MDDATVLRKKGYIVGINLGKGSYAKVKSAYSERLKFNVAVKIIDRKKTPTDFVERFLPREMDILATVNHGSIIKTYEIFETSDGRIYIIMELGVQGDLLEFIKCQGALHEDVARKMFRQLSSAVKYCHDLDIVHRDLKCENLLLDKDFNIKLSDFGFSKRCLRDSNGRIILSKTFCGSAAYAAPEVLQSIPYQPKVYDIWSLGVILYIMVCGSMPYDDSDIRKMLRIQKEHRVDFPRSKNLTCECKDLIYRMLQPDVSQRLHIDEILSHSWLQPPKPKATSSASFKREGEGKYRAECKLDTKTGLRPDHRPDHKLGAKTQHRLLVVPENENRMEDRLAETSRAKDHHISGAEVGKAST
The following applies: at 0.1 µM.

The target in assay [15] is T4, Testis-specific serine/threonine-protein kinase 2 (Homo sapiens). The settings on record: at 1 µM.
Assay [16] deals with Casein kinase I isoform alpha (Homo sapiens) (UniProt P48729). The following applies: at 0.1 µM.
Chain of Casein kinase I isoform alpha (Homo sapiens) (P48729 2-337 limits assumed): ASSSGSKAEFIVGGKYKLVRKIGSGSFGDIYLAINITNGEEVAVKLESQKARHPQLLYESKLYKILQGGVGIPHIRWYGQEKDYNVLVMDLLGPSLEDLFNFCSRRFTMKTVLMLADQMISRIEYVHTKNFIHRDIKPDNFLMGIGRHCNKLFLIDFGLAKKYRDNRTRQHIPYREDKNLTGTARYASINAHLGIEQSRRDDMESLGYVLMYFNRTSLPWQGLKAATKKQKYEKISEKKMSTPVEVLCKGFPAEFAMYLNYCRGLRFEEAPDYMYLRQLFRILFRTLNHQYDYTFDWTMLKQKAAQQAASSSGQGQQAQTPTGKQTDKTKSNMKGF
For assay [17] the target is unchanged. The following applies: at 1 µM.
Assay [18] addresses Casein kinase I isoform gamma-1 (Homo sapiens) (UniProt Q9HCP0). The following applies: at 0.1 µM.
Assay [19] has the same target. The following applies: at 1 µM.
Assay [20] addresses Casein kinase I isoform gamma-2 (Homo sapiens) (UniProt P78368). The following applies: at 0.1 µM.

Results on 5 compounds are retold here after ChEMBL document CHEMBL1961873, “Compounds: GSK PKIS; Assays: Nanosyn kinase panel” (2012).

Chain of Casein kinase I isoform gamma-2 (Homo sapiens) (P78368 whole entry, looked up, canonical isoform): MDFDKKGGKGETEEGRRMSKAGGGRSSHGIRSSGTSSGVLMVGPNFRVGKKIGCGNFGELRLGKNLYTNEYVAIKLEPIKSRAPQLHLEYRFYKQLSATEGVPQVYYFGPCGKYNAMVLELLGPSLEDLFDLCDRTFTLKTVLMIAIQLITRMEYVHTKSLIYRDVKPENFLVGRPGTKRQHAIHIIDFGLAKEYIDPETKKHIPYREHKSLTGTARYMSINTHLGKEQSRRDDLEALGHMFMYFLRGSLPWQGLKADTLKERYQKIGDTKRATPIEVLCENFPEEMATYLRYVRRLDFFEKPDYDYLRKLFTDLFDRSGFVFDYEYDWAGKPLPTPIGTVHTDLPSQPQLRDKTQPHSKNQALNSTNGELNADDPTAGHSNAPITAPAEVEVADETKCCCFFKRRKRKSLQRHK
Chain of Casein kinase I isoform gamma-1 (Homo sapiens) (Q9HCP0 whole entry, looked up, canonical isoform): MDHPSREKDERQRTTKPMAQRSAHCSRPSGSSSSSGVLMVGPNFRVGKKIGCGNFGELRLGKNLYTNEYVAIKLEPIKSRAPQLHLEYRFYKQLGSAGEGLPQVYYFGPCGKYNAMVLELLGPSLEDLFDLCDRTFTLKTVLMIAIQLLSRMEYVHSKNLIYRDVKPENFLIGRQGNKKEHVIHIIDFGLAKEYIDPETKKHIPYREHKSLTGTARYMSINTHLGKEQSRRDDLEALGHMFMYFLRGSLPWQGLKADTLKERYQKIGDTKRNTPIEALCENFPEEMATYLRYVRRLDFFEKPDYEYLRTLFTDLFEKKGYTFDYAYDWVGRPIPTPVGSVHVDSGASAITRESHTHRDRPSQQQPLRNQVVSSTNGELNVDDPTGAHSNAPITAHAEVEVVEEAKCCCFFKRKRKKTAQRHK
Chain of Serine/threonine-protein kinase SIK1 (Homo sapiens) (P57059 whole entry): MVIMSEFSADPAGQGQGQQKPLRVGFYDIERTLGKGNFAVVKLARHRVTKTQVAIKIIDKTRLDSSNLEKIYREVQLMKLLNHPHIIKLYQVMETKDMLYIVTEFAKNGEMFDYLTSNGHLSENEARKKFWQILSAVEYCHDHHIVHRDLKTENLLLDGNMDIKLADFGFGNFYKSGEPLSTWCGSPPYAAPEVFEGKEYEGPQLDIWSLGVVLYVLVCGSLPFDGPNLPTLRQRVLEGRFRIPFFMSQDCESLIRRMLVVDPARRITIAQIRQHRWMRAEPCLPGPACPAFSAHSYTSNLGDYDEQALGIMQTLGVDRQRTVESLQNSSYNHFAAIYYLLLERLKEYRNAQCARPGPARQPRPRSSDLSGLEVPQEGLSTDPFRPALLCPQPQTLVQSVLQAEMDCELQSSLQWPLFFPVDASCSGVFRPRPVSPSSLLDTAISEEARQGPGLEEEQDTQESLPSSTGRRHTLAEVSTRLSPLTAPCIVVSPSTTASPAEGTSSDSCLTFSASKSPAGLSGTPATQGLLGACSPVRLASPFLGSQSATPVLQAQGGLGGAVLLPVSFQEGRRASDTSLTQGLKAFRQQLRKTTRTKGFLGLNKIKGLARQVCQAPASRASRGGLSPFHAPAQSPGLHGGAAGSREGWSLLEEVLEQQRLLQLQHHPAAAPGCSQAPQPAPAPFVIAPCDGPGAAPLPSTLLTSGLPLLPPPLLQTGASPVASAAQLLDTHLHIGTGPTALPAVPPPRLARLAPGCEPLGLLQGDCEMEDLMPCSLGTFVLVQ
Chain of Serine/threonine-protein kinase pim-2 (Homo sapiens) (Q9P1W9 whole entry, looked up): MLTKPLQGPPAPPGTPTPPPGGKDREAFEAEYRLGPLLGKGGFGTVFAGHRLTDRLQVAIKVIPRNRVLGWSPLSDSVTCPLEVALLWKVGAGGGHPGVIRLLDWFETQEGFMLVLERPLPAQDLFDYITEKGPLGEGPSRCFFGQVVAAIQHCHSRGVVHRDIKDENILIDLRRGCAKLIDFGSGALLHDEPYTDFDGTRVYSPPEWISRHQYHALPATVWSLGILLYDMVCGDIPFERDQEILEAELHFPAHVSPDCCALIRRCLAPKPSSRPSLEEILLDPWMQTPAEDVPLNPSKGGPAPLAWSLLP

A word on the inhibition: it is the change of the read-out against control, counted positive when it falls. With `Cc1ccc2c(-c3ccnc(Nc4ccccc4)n3)c(-c3ccc(F)cc3)nn2n1`, the inhibition in assay [1] is 0.72%; in assay [2], -1.46%; in assay [3] it was -3.61%; in assay [4], 0.87%; in assay [5] it was -0.35%; in assay [6], 1.9%. Also, the inhibition was determined as 24.1% in [7]; 13.3% in [8]; 33.2% in assay [9]; 1.85% in assay [10]; 2.79% in [11]; 2.68% in assay [12]. The inhibition in assay [13] is 0.03%; in assay [14] it was 2.66%; in [15], -2.67%; in [16], 33.6%; in [17], 70.7%; in assay [18] it was 5.48%. For the same compound, the values for the inhibition in assay [19] and in assay [20] were 32% and 5.54%, respectively.

Turning to `CCN1CCC(CC(=O)Nc2n[nH]c3nnc(-c4cccc(F)c4F)cc23)CC1`, the inhibition in [1] was 1.56%; in [2], 1.76%; in [3], 2.5%; in assay [4] it was 1.08%; in assay [5], 1.15%; in [6], 4.85%. The inhibition was 5.87% in assay [7]; -1.82% in assay [8]; 1.81% in [9]; 1.12% in [10]; 4.19% in [11]; 2.14% in assay [12]. For the same compound, the inhibition in assay [13] was 1.72%; in [14], 3.15%; in [15], 1.74%; in assay [16], 0.5%; in assay [17] it was -1.29%; in [18] it was 0.85%. Moreover, the inhibition in assay [19] was 2.08%; in assay [20], -0.21%.

Take `COc1ccc2[nH]c3c4[nH]c5ccc(OC)cc5c4c4c(c3c2c1)C(=O)NC4=O`: the inhibition in assay [1] is 68.3%; in assay [2] it was 66.7%; in assay [3] it was 82.7%; in assay [4], 2.48%; in assay [5], 8.8%; in assay [6], 26.9%. Further, the inhibition in [7] was 77.2%; in assay [8] it was 56.4%; in assay [9] it was 78.2%; in assay [10], 10.9%; in assay [11], 53.9%; in [12], 3.96%. Besides, the inhibition in [13] worked out at 11.6%; in assay [14], 3.41%; in assay [15], 4.83%; in assay [16], 2.15%; in assay [17] it was 5.69%; in assay [18], 4.82%. For the same compound, the inhibition in [19] was found to be 4.21%; in assay [20], 2.32%.

`COc1ccc(-c2oc3ncnc(N)c3c2-c2ccc(NC(=O)Nc3cc(C(F)(F)F)ccc3F)cc2)cc1`: the inhibition in assay [1] amounted to 1.06%; in [2] it was 0.37%; in [3], 5%; in assay [4], 2.58%; in assay [5], 4.28%; in assay [6] it was 6.56%. Also, the inhibition came to 14.4% in assay [7]; 11.9% in assay [8]; 10.7% in assay [9]; 1.47% in [10]; 3.95% in assay [11]; 4.93% in assay [12]. For the same compound, the inhibition in [13] was determined as 5.3%; in assay [14], 3.63%; in [15], 3.45%; in assay [16] it was 3.27%; in [17] it was 3.17%; in assay [18], 2.43%. Further, the inhibition in assay [19] came to 3.7%; in [20], 2.18%.

`CCn1c(-c2nonc2N)nc2c(C#CC(C)(C)O)nc(OC[C@H](N)c3ccccc3)cc21`: the inhibition in assay [1] turned out to be 3.44%; in assay [2], 0.83%; in assay [3], 4.27%; in [4], 0.68%; in assay [5], 1.6%; in assay [6], 3.53%. Further, the inhibition in [7] was 7.29%; in assay [8], 1.31%; in assay [9], -1.51%; in assay [10], 3.75%; in [11], 6.85%; in [12] it was 7.96%. Moreover, the inhibition stood at 44.1% in [13]; 0.93% in assay [14]; 2.24% in [15]; 2.03% in [16]; 11.4% in [17]; 1.99% in [18]. In addition, the inhibition was 5.61% in [19] and 1.71% in assay [20].
